Laboratory results taken from PubChem BioAssay (EPA / NIEHS).
Values joined by “and” are separate entries in the source; they are usually repeats but may differ in a detail not shown here. Equal entries are not always repeated. Records with an inconclusive call do not appear. Active and inactive are the calls of the source. The calls were made as follows, unless noted: active = hit-call score of the fitted dose curve at least 0.9, where 1 is the maximum; inactive = score below 0.9.

How the values were obtained:
[1] = APR_HepG2_CellCycleArrest_1hr: Apredica 1-hour HepG2 Assay for Cell Cycle Arrest (AID 2282666); settings: high-content imaging, actives raise or lower the signal
Procedure, shortened: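 HepG2 cells exposed for 1 h to 0.39–200 uM compound (0.5% DMSO). Fixed, Hoechst-stained nuclei imaged by ArrayScan; DNA content quantified by Cell Cycle analysis; bidirectional fit against DMSO.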

[2] = ACEA_ER_80hr: ACEA Biosciences xCELLigence Real-Time Cell Analysis on Estrogen Receptor Agonism for Proliferation (AID 2282667; active = hit-call score of the fitted dose curve at least 0.9, where 1 is the maximum); settings: T47D proliferation, impedance (xCELLigence), 80 h
Procedure, shortened: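 Estrogen-driven proliferation is captured as electrode impedance in T47D cells 80 h after compound addition. Test articles ran at 8 concentrations, 1:4 dilutions from 100 uM final, in two replicate plates.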

[3] = APR_HepG2_MicrotubuleCSK_1hr: Apredica 1-hour HepG2 Assay for Microtubule CSK Stabilty (AID 2282669); settings: HepG2 microtubule cytoskeleton imaging, actives raise or lower the signal
Procedure, shortened: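 HepG2 cells exposed 1 h to 0.39–200 uM compound (0.5% DMSO, duplicates), then formaldehyde-fixed, permeabilized and immunostained for alpha-tubulin with Hoechst nuclei. Imaged by ArrayScan high-content analysis; bidirectional fit versus DMSO.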

[4] = APR_HepG2_p53Act_1hr: Apredica 1-hour HepG2 Assay for p53 Activation (AID 2282671); settings: high-content imaging, actives raise or lower the signal
Procedure, shortened: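 HepG2 cells treated 1 h with compound at 0.39–200 uM (10 concentrations, duplicate) in 0.5% DMSO. Formaldehyde-fixed, permeabilised cells immunostained for p53 with Hoechst 33342; high-content imaging, bidirectional fit versus DMSO.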

[5] = APR_HepG2_MitoticArrest_1hr: Apredica 1-hour HepG2 Assay for Mitotic Arrest (AID 2282672); settings: high-content imaging, actives raise or lower the signal
Procedure, shortened: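 HepG2 cells exposed 1 hr to compounds at 0.39–200 uM (0.5% v/v DMSO final), then fixed in 3.7% formaldehyde and immunostained for phospho-histone H3 with Hoechst 33342. Mitotic arrest scored by automated fluorescence imaging, fitted bidirectionally versus DMSO.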

[6] = APR_HepG2_P-H2AX_1hr: Apredica 1-hour HepG2 Assay for H2AX Phosphorylation (AID 2282673); settings: high-content imaging, actives raise or lower the signal
Procedure, shortened: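 HepG2 dosed 1 hr at 0.39-200 uM (0.5% DMSO final), duplicate. Fixed in 3.7% formaldehyde, Triton permeabilized, immunostained for phospho-histone H2A.x (1:200) with Hoechst 33342; ArrayScan 20x imaging, bidirectional fit vs DMSO.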

[7] = APR_HepG2_MitoMembPot_1hr: Apredica 1-hour HepG2 Assay for Mitochondrial Membrane Potential (AID 2282675); settings: imaging, actives raise or lower the signal
Procedure, shortened: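 HepG2 cells dosed 1 hour with 0.39–200 uM compound in duplicate, 0.5% DMSO final. MitoTracker Red CMXRos (250 nM, 30 min) loaded before formaldehyde fixation; fluorescence quantified by high-content imaging, bidirectional fitting versus DMSO.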

[8] = APR_HepG2_CellCycleArrest_24hr: Apredica 24-hour HepG2 Assay for Cell Cycle Arrest (AID 2282905); settings: imaging, actives raise or lower the signal;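 also: cell cycle arrest scored as ratio of 2N to 4N nuclear DNA content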
Procedure, shortened: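 Cell cycle arrest is scored from nuclear DNA content measured by high-content imaging of Hoechst 33342-stained HepG2 cells following 24-hour treatment at ten concentrations up to 200 uM, with DMSO as baseline.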

[9] = APR_HepG2_StressKinase_1hr: Apredica 1-hour HepG2 Assay for Stress Kinase (AID 2282906); settings: HepG2 stress kinase (phospho-c-Jun) imaging, actives raise or lower the signal
Procedure, shortened: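 HepG2 cells dosed 0.39-200 uM (0.5% DMSO) for 1 h, then formaldehyde-fixed. Stress kinase read by phospho-c-Jun immunofluorescence using high-content imaging; bidirectional fit vs DMSO.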

[10] = APR_HepG2_NuclearSize_24hr: Apredica 24-hour HepG2 Assay for Nuclear Size (AID 2282907); settings: high-content imaging, actives raise or lower the signal
Procedure, shortened: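 Compounds in DMSO (final 0.5%) were added to human HepG2 hepatoma cells at ten concentrations up to 200 uM for 24 hr. Fixed nuclei were stained with Hoechst 33342, and nuclear diameter was quantified from automated images.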

[11] = APR_HepG2_MicrotubuleCSK_24hr: Apredica 24-hour HepG2 Assay for Microtubule CSK Stabilty (AID 2282909); settings: HepG2 microtubule cytoskeleton imaging, actives raise or lower the signal
Procedure, shortened: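 Steps: dose HepG2 for 24 h (0.39–200 uM, 0.5% DMSO); fix 30 min in 3.7% formaldehyde at room temperature; permeabilize; stain alpha-tubulin 60 min; image microtubule cytoskeleton at 20x. Signal change fitted in both directions relative to DMSO.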

[12] = APR_HepG2_MitoticArrest_24hr: Apredica 24-hour HepG2 Assay for Mitotic Arrest (AID 2282910); settings: high-content imaging, actives raise or lower the signal
Procedure, shortened: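 HepG2 cells, 24 h exposure at 0.39-200 uM (10 concentrations, duplicate, 0.5% DMSO). Fixed, stained for phospho-histone H3 with Hoechst; imaged by high-content microscopy, bidirectional fit versus DMSO.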

[13] = APR_HepG2_MitoMembPot_24hr: Apredica 24-hour HepG2 Assay for Mitochondrial Membrane Potential (AID 2282911); settings: imaging, actives raise or lower the signal
Procedure, shortened: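 Mitochondrial dye uptake (MitoTracker Red CMXRos, 250 nM, 30 min pre-fixation) in HepG2 after 24 hr compound exposure, 0.39–200 uM; ArrayScan images at 20x, activity fitted in both directions relative to DMSO.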

[14] = APR_HepG2_MitoMass_24hr: Apredica 24-hour HepG2 Assay for Mitochondrial Mass (AID 2282912); settings: high-content imaging, actives raise or lower the signal
Procedure, shortened: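 The liver line HepG2 was dosed in duplicate across a 0.39–200 uM series, with final DMSO held at 0.5% v/v, and harvested at 24 hr. High-content imaging measured mitochondrial dye staining.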

[15] = APR_HepG2_p53Act_24hr: Apredica 24-hour HepG2 Assay for p53 Activation (AID 2282913); settings: high-content imaging, actives raise or lower the signal;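 also: p53 protein immunofluorescence averaged per cell in HepG2 with Hoechst nuclei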
Procedure, shortened: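 Following 24 hr dosing of HepG2 at 0.39–200 uM, the cells undergo formaldehyde fixation, Triton permeabilization and multiplexed antibody labeling that includes p53 (Cy5). Signal from the imaging is referenced to DMSO solvent controls.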

[16] = APR_HepG2_CellCycleArrest_72hr: Apredica 72-hour HepG2 Assay for Cell Cycle Arrest (AID 2282914); settings: high-content imaging, actives raise or lower the signal
Procedure, shortened: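 Using multiplexed high-content imaging, HepG2 nuclei stained with Hoechst 33342 (2 ug/mL) were analysed for DNA content after fixation and permeabilization. Treatment lasted 72 hr across 0.39–200 uM in duplicate with final DMSO 0.5% v/v; DMSO served as negative control.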

[17] = APR_HepG2_CellLoss_1hr: Apredica 1-hour HepG2 Assay for Cell Loss (AID 2282668); settings: high-content imaging;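 also: curves fitted both ways against DMSO so gain or loss of cells counts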
Procedure, shortened: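 HepG2 cells were treated for 1 h with compound at 0.39–200 uM, in duplicate, in 0.5% DMSO. After formaldehyde fixation, Hoechst 33342-stained nuclei were imaged on an ArrayScan to count cells. Data were fitted bidirectionally versus DMSO.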

[18] = APR_HepG2_CellLoss_24hr: Apredica 24-hour HepG2 Assay for Cell Loss (AID 2282908); settings: high-content imaging;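 as to AC50: fit in both directions so a hit may be cell loss or gain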
Procedure, shortened: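 Cell number is quantified by fluorescence imaging of Hoechst 33342-stained nuclei following dosing at 0.39–200 uM in 0.5% DMSO. Curves are fitted in both directions from the DMSO baseline.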

[19] = APR_HepG2_NuclearSize_1hr: Apredica 1-hour HepG2 Assay for Nuclear Size (AID 2282670); settings: high-content imaging, actives raise or lower the signal
Procedure, shortened: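 HepG2 cells dosed 1 hr with 0.39–200 uM compound (0.5% DMSO), formaldehyde-fixed, Hoechst 33342-stained and imaged at 20x; nuclear diameter from nuclear stain, fitted bidirectionally against DMSO.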

[20] = APR_HepG2_MitoMass_1hr: Apredica 1-hour HepG2 Assay for Mitochondrial Mass (AID 2282674); settings: high-content imaging, actives raise or lower the signal
Procedure, shortened: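 HepG2 cells dosed 1 hr with 0.39-200 uM compound (0.5% DMSO), duplicate wells. Mitochondria stained with 250 nM MitoTracker Red CMXRos for 30 min before formaldehyde fixation, imaged at 20x by ArrayScan; bidirectional fit versus DMSO.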

Measured: AC50

CC(C)C1(C)N=C(c2nc3ccccc3cc2C(=O)O)NC1=O (stereo unspecified)
inactive: [1] | [2] | [3] | [4] | [5] | [6] | [7] | [8] | [9] | [10] | [11] | [12] | [13] | [14] | [15] | [16]

OC(c1ccc(Cl)cc1)(c1cncnc1)c1ccccc1Cl (stereo unspecified)
active: [11] 84.9 µM | [12] 91.1 µM | [13] 31.5 µM
inactive: [1] | [2] | [17] | [4] | [5] | [6] | [7] | [8] | [9] | [10] | [14] | [15] | [16]

COc1ccc(C(c2ccc(OC)cc2)C(Cl)(Cl)Cl)cc1
inactive: [1] | [3] | [4] | [5] | [6] | [8] | [9] | [10] | [12] | [13] | [14] | [15] | [16]
active: [2] 10.4 µM and 1.41 µM and 728 nM | [7] 100 µM | [18] 60.5 µM | [11] 69.8 µM

CC(Oc1ccc(Cl)cc1Cl)C(=O)O (stereo unspecified)
inactive: [1] | [2] | [3] | [19] | [4] | [5] | [6] | [7] | [8] | [9] | [10] | [11] | [12] | [13] | [14] | [15] | [16]

COC(=O)N(OC)c1ccccc1COc1ccn(-c2ccc(Cl)cc2)n1
inactive: [1] | [2] | [17] | [3] | [19] | [4] | [5] | [6] | [20] | [8] | [9] | [10] | [12] | [14] | [15] | [16]
active: [7] 0.0634 µM | [18] 3.37 µM | [11] 6.07 µM | [13] 0.332 µM

CC1=C(C(=O)Nc2ccccc2)SCCO1
inactive: [1] | [2] | [17] | [4] | [5] | [6] | [7] | [8] | [9] | [10] | [11] | [12] | [13] | [14] | [15] | [16]

CC(C)Oc1cc(-n2nc(C(C)(C)C)oc2=O)c(Cl)cc1Cl
active: [11] 46.4 µM
inactive: [1] | [2] | [19] | [4] | [5] | [6] | [20] | [7] | [8] | [9] | [10] | [12] | [13] | [14] | [15] | [16]

CCCCC(CC)COC(=O)c1ccccc1C(=O)OCC(CC)CCCC (stereo unspecified)
inactive: [1] | [2] | [17] | [19] | [4] | [5] | [6] | [20] | [7] | [8] | [9] | [10] | [18] | [11] | [12] | [13] | [14] | [15] | [16]

CCOC(=O)C(Cl)Cc1cc(-n2nc(C)n(C(F)F)c2=O)c(F)cc1Cl (stereo unspecified)
inactive: [1] | [2] | [19] | [4] | [5] | [6] | [20] | [7] | [8] | [9] | [10] | [11] | [12] | [13] | [14] | [15] | [16]

Fc1ccc(Oc2ccnc3cc(Cl)cc(Cl)c23)cc1
inactive: [1] | [2] | [3] | [4] | [5] | [6] | [7] | [8] | [9] | [10] | [11] | [13] | [14] | [15] | [16]
active: [12] 109 µM

CCOc1cc(Oc2ccc(C(F)(F)F)cc2Cl)ccc1[N+](=O)[O-]
inactive: [1] | [2] | [3] | [4] | [5] | [6] | [7] | [8] | [9] | [10] | [18] | [11] | [12] | [13] | [14] | [15] | [16]

CCNc1nc(Cl)nc(NCC)n1
inactive: [1] | [2] | [3] | [4] | [5] | [6] | [7] | [8] | [9] | [10] | [18] | [11] | [12] | [13] | [14] | [15] | [16]

CCc1nn(C)c(C(=O)NCc2ccc(C(C)(C)C)cc2)c1Cl
active: [2] 18.3 nM | [9] 9.39 µM | [11] 19.8 µM
inactive: [1] | [17] | [4] | [5] | [6] | [7] | [8] | [10] | [12] | [13] | [14] | [15] | [16]
